Source: PubChem
3CLpro inhibitor: SARS-CoV 3CLpro protease inhibition; recombinant SARS-CoV 3CLpro, quenched FRET peptide cleavage; inhibition, % at 6 µM; hit rate 0.14% among 290,000; AID 1706; in the data active means inhibition above about 12%
BoNT-A LC inh2: blocks Botulinum neurotoxin A light chain protease. multiplex microsphere protease substrate cleavage, flow cytometry. inhibition, % at 10 µM. hit rate 0.17% among 360,000; further: plate controls were buffer without enzyme for full effect and enzyme alone for no effect
VHR inh abs: inhibitors of human VHR1 phosphatase (DUSP3); P51452; recombinant VHR phosphatase, pNPP absorbance; inhibition, % at 13.3 µM; hit rate 0.52% among 290,000; AID 1654; in the data active means inhibition above about 50%
BoNT F protease: inhibitors of Botulinum neurotoxin F light chain protease | inhibition, % at 10 µM | AID 588497 | Multiplex microsphere protease cleavage assay, flow cytometry | hit rate 0.22% among 360,000; in the data active means inhibition above about 35%, passing the limit was not always enough; inconclusive means no clear call, values can overlap the other calls; further: plate controls were buffer without enzyme for full effect and enzyme alone for no effect
Bead autofluor: flagged as autofluorescent in microsphere protease counterscreen; compound autofluorescence counterscreen, microsphere flow cytometry; stronger effect = higher value; fluorescence intensity (test concentration not listed); hit rate 3.1% among 360,000; AID 624483; in the data active means fluorescence intensity above about 16000; inconclusive means no clear call, values can overlap the other calls
Anthrax LF prot: anthrax lethal factor protease inhibition; P15917; hit rate 0.12% among 360,000; inhibition, % at 10 µM; multiplex microsphere protease cleavage assay, LF; AID 588501; further: plate controls were buffer without enzyme for full effect and enzyme alone for no effect
Target sequence (P15917 whole entry, looked up): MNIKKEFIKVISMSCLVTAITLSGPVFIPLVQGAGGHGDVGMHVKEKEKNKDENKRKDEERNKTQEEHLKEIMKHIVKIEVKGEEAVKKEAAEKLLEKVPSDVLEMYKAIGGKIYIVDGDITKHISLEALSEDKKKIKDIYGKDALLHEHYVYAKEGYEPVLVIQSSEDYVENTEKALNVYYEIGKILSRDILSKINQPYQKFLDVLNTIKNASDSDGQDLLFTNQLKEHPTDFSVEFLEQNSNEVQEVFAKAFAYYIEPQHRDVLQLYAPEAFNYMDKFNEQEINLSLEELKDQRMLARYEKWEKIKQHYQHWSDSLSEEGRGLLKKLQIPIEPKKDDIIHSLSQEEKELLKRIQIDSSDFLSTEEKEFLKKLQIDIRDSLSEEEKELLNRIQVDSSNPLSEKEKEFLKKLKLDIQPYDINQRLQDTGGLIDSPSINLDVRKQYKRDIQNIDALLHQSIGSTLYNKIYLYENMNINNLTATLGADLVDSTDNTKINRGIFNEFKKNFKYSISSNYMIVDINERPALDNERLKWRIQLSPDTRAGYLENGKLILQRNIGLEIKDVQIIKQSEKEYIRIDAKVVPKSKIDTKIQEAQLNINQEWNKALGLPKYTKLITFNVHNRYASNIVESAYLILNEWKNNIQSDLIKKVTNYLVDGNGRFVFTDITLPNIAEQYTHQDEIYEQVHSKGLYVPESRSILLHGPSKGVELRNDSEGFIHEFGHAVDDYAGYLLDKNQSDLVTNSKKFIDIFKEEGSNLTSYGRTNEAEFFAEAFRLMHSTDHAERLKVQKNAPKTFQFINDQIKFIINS
* hit, by the source's call; ? = inconclusive; nt = no result given. Only some compounds are listed: those with a hit (about 3.9% of all), similar ones and a draw of the others. Unless noted, no stated cut-off is given here; in the data, active means inhibition above about 30%; inconclusive means no clear call, values can overlap the other calls; inactive means below that.

SMILES | 3CLpro inhibitor | BoNT-A LC inh2 | VHR inh abs | BoNT F protease | Bead autofluor | Anthrax LF prot
CN(C(=O)COC(=O)/C=C/c1ccc(C(F)(F)F)cc1)C1CCS(=O)(=O)C1 (stereo not drawn) | 6 | 1 | 5 | 4 | 6064 | 0
CCN(C(=O)COC(=O)c1ccccc1Nc1ccccc1)c1c(N)n(Cc2ccccc2)c(=O)[nH]c1=O | nt | 0 | nt | 1 | 3589 | -4
O=C1C2ON(c3ccccc3)C(c3ccncc3)C2C(=O)N1c1ccc(Br)cc1 (stereo not drawn) | -3 | ? | 26 | -1 | 20513* | 2
Cc1c(C(=O)N2CCN(c3ccccc3)CC2)sc2ncnc(N3CCC(C)CC3)c12 | -1 | nt | -4 | nt | nt | nt
O=[N+]([O-])c1ccc(-[n+]2ccc3ccccc3c2)c([N+](=O)[O-])c1 | nt | 0 | nt | -1 | 3875 | -6
COc1cccc(CNC(=O)c2ccc(CS(=O)(=O)Cc3ccc(C)cc3)o2)c1 | -3 | 0 | 12 | -6 | 4102 | 3
Cc1nnc(NC(=O)c2oc3ccccc3c2C)s1 | 2 | 0 | 0 | -1 | 4453 | -4
N#CCO/N=C(\c1ccccc1)c1ccncc1 | -2 | ? | 5 | -2 | 16207* | -2
CC(=O)N1c2ccc(S(=O)(=O)N3CCCCC3)cc2CC1C(=O)NCc1ccccc1C (stereo not drawn) | -4 | 6 | 52* | 10 | 5010 | 8
COC(=O)C1=CCCCC(O)=C1C(=O)OC | nt | 0 | nt | 4 | 2693 | -2
O=C(CCCN1C(=O)C2CC=CCC2C1=O)Nc1ccccc1F (stereo not drawn) | -7 | 0 | 2 | 7 | 6123 | -1
CC1(C)CC(=O)c2cc(OCC(=O)N3CCCCCC3)ccc2O1 | 4 | 16 | 3 | 20 | 14619 | -17
C/C=C\C(=O)Nc1cccc(C2=NOC3(C2)C[C@@H](C(N)=O)N(C(=O)c2ccc(OC)cc2)C3)c1 (stereo partly drawn) | nt | nt | 19 | nt | nt | nt
C=CCn1c(C(CCCC)CC(C)O)n[nH]c1=S (stereo not drawn) | 4 | 0 | 2 | 0 | 2156 | -1
Cc1ccc(-n2c(Cn3nc(C(F)(F)F)cc3C)n[nH]c2=S)cc1 | -2 | ? | 33 | -6 | 17459* | -4
O=C1C2C(c3ccccc3)C=CC(c3ccccc3)C2C(=O)N1c1ccncc1 (stereo not drawn) | 1 | 0 | 33 | -10 | 2515 | 2
O=C(Cc1ccc(-n2c(=S)[nH]c3ccccc3c2=O)cc1)N1CCC(N2CCCCC2)CC1 | 6 | -2 | 31 | -3 | 23979* | 1
Cc1ccc(C)c(CN2C(=O)C3(OCCCO3)c3ccccc32)c1 | 0 | -1 | -2 | -2 | 23436* | -3
COc1cccc(C2=CC(c3ccc(OC)c(OC)c3OC)n3nnnc3N2)c1 (stereo not drawn) | 6 | 0 | -22 | 1 | 3295 | 1
O=S(=O)(c1ccc(F)cc1)N1CCC(N2CCCCCC2)CC1 | 4 | 0 | 22 | -1 | 16305* | -4
COc1ccc([C@@H]2C[C@H]3CN(Cc4ccccc4OC)C(=O)[C@]34CCCN24)cc1C | 2 | -4 | 17 | 32 | 19989* | 8
Nn1c(SCc2cccc3ccccc23)nnc1-c1ccco1 | -2 | 0 | 22 | 2 | 22596* | -2
COc1ccc(-n2c(SCC(N)=O)nnc2-c2ccccc2F)cc1 | -3 | 0 | -9 | -2 | 16562* | 0
COc1ccc(N(C(=O)CCl)C(C(=O)NC2CCCCC2)c2cccnc2)cc1 (stereo not drawn) | 21* | 1 | 4 | -4 | 2406 | 0
COc1ccc(C2=NOC(C(=O)NC3CCCCC3)C2)cc1OC (stereo not drawn) | -2 | 0 | 2 | 3 | 23218* | -2
SMILES | 3CLpro inhibitor | BoNT-A LC inh2 | VHR inh abs | BoNT F protease | Bead autofluor | Anthrax LF prot
Cc1ccc(Cl)cc1N1CCN(C(=O)c2cn(C)c(=O)c3c2c2ccccc2n3C)CC1 | -2 | -1 | 8 | -6 | 8426 | -10
CCn1c(SCC(N)=O)nnc1-c1cc2c(C)nn(-c3ccccc3)c2s1 | -4 | 2 | 19 | 2 | 23213* | -1
O=C(CN1C(=O)NC2(CCCCC2)C1=O)Nc1ccc2[nH]c(=O)[nH]c2c1 | nt | 2 | nt | 0 | 7585 | 0
O=C1CC(C(=O)O)c2ccccc2N1 (stereo not drawn) | -6 | 18 | 12 | 29 | 9635 | 2
COc1ccc(CN2CCN(Cc3ccc4cc(F)ccc4n3)CC2CCO)c(C)c1C (stereo not drawn) | -1 | 0 | 51* | -8 | 4390 | 15
COc1cc(C2=NC(CO)(CO)CO2)cc(OC)c1OC | -3 | 0 | 58* | 0 | 4178 | 2
COCCNC(=O)C1(C)CCN(C(=O)c2ccc(C(F)(F)F)nc2C)C1 (stereo not drawn) | nt | 0 | nt | 1 | 2967 | -5
COc1ccc(CCN2CC(O)=C(c3nc(C)cs3)C2=N)cc1OC | 0 | 0 | 15 | 0 | 23439* | 3
CC1CCC(N2CCN(c3ccc([N+](=O)[O-])cc3)CC2)CC1 (stereo not drawn) | 2 | -2 | 9 | -8 | 3644 | -2
CCn1c(CCc2ccccc2)nnc1SCC(N)=O | -6 | 4 | 8 | 37* | 3042 | 28
CCN(CC)CCNC(=O)C1(O)c2cc(Br)ccc2NC(=O)N1c1ccccc1 (stereo not drawn) | -3 | -1 | nt | -17 | 3122 | 2
Cc1nnc(NC(=O)CSc2nnc3scc(-c4ccc(C)c(C)c4)n23)s1 | -2 | 0 | 25 | 3 | 11142 | 2
CCS(=O)(=O)C(=C(Nc1ccc(OC)cc1)Nc1ccc(OC)cc1)S(=O)(=O)CC | -4 | -2 | 34 | -8 | 22992* | -7
COC(=O)c1ccsc1NC(=O)CSc1nnnn1-c1ccccc1SC | 2 | -4 | -10 | -4 | 24392* | -1
Cc1ccc2[nH]c(=O)c3cc(C(=O)NCCC(C)C)sc3c2c1 | 2 | 0 | -2 | 41* | 3817 | -9
CCn1cc(CNC(=O)c2ccc(C)s2)cn1 | 3 | -1 | 57* | 6 | 3372 | 0
CCOC(=O)CSc1nnc(-c2ccc(NS(=O)(=O)c3ccc(C)cc3)cc2)o1 | 1 | 0 | -12 | -1 | 20276* | -2
COc1cccc(-n2c(SCC(=O)Nc3sc4c(c3C(N)=O)CCC4)nc3ccccc3c2=O)c1 | 0 | -1 | 2 | -2 | 16606* | -3
COc1ccc(-n2cnnc2SCC(=O)N(C)C2CCS(=O)(=O)C2)cc1 (stereo not drawn) | 0 | 0 | 23 | -3 | 23013* | -2
Cc1noc(C)c1COc1ccc(C(=O)OCC(=O)Nc2ccc(C(=O)N(C)C)cc2)cc1 | nt | 4 | nt | 20 | 4349 | 1
Cn1ncc(Cl)c1C(=O)N1CCc2ccccc21 | 0 | 1 | 22 | 3 | 10470 | 0
CCN1CCN(S(=O)(=O)c2cccc([N+](=O)[O-])c2)CC1 | -3 | 0 | 2 | 0 | 3152 | 0
CCc1noc(C)c1C(=O)NCCc1ccc(OC)c(OC)c1 | -1 | ? | 19 | 1 | 24111* | -2
COC(=O)C1=C(C)N(Cc2cccnc2)C(=O)C1 | 3 | 2 | -23 | 6 | 22058* | 1
CCOC(=O)C1CCCN(Cc2c(F)cccc2Cl)C1 (stereo not drawn) | 0 | 1 | 15 | 1 | 20111* | -1
O=C1NC2(CCCCC2)N=C1c1ccc(F)cc1 | -2 | -4 | 19 | -6 | 22118* | -1
O=C(CSc1nnc(-c2cccs2)o1)NCC1CN(Cc2ccccc2)CCO1 (stereo not drawn) | -6 | 1 | 0 | 3 | 20699* | 2
